Assay results published in PubChem BioAssay (NCATS).
Inconclusive results are not listed. Where a call stands in place of a potency, no number is given. Unmarked numbers belong to inactive results. The source made the active and inactive calls. Calls follow the shape of the dose curve; as a rule, active = well fitted cell-killing curve with a large enough effect; inconclusive = small, poorly fitted or top-dose-only effect, or effect the other way; inactive = flat fitted curve, though single readings scatter.

Key:
Assay in all cases: Primary qHTS to identify gynecologic anti-cancer compounds using libraries of approved drugs and bioactive compounds (AID 1345084); also: nearly all actives have a fitted effect of over 55% in size
[1] = tested on: C33A; conditions: Gynecologic cancer cell panel viability, ATPlite luminescence, 48 h; series mostly up to 57.5 µM
Summary of the method: (§1)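 Luminescence from the ATPlite ATP-monitoring reagent indicates viable cell number; lower signal means cytotoxicity. Cells received compound 16 h after seeding and were exposed for 48 h across five concentrations.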

[2] = tested on: CAOV3; conditions: Gynecologic cancer cell panel viability, ATPlite luminescence, 48 h; series mostly up to 57.5 µM
Summary of the method: as §1

[3] = tested on: Es-2; conditions: Gynecologic cancer cell panel viability, ATPlite luminescence, 48 h; series mostly up to 57.5 µM
Summary of the method: as §1

[4] = tested on: HeLa; conditions: Gynecologic cancer cell panel viability, ATPlite luminescence, 48 h; series mostly up to 57.5 µM
Summary of the method: as §1

[5] = tested on: Hek293T; conditions: Gynecologic cancer cell panel viability, ATPlite luminescence, 48 h, control line for the selectivity index; series mostly up to 57.5 µM
Summary of the method: as §1

[6] = tested on: JEG-3; conditions: Gynecologic cancer cell panel viability, ATPlite luminescence, 48 h; series mostly up to 57.5 µM
Summary of the method: as §1

[7] = tested on: PA-1; conditions: Gynecologic cancer cell panel viability, ATPlite luminescence, 48 h; series mostly up to 57.5 µM
Summary of the method: as §1

[8] = tested on: Tov-21-G; conditions: Gynecologic cancer cell panel viability, ATPlite luminescence, 48 h; series mostly up to 57.5 µM
Summary of the method: as §1

[9] = tested on: Tov112D; conditions: Gynecologic cancer cell panel viability, ATPlite luminescence, 48 h; series mostly up to 57.5 µM
Summary of the method: as §1

[10] = tested on: OV90; conditions: Gynecologic cancer cell panel viability, ATPlite luminescence, 48 h; series mostly up to 57.5 µM
Summary of the method: as §1

[11] = tested on: SKOV3; conditions: Gynecologic cancer cell panel viability, ATPlite luminescence, 48 h; series mostly up to 57.5 µM
Summary of the method: as §1

[12] = tested on: CASKI; conditions: Gynecologic cancer cell panel viability, ATPlite luminescence, 48 h; series mostly up to 57.5 µM
Summary of the method: as §1
Potency is read from the fitted curve at half-maximal effect.

Structure (SMILES)	Potency [1]	Potency [2]	Potency [3]	Potency [4]	Potency [5]	Potency [6]	Potency [7]	Potency [8]	Potency [9]	Potency [10]	Potency [11]	Potency [12]
CCCn1ncc(CN2CCCC(C(=O)c3cccc(OC(C)C)c3)C2)c1C (configuration not stated)	inactive	inactive	inactive	inactive	inactive	inactive	inactive	inactive	inactive			
OC1CCC(Nc2nc(-c3ccccc3)nc3[nH]ccc23)CC1 (configuration not stated)	inactive	inactive	inactive	inactive	inactive	inactive	inactive	inactive	inactive	inactive	inactive	
Cc1cc(C(C)Nc2ccccc2C(=O)O)c2nc(N3CCOCC3)cc(=O)n2c1 (configuration not stated)	inactive	inactive	inactive	inactive					inactive	inactive		
COc1ccc(C[C@H]2COC(=O)[C@@H]2Cc2ccc(O[C@@H]3O[C@H](CO)[C@@H](O)[C@H](O)[C@H]3O)c(OC)c2)cc1OC	inactive	inactive	inactive	inactive		inactive		inactive	inactive	inactive	4.47 µM (active)	
COC1CC(=O)C23C(=O)NC(Cc4c[nH]c5ccccc45)C2C(C)C2(C)OC2C3/C=C/CC(C)CC1O (configuration not stated)	inactive	inactive	inactive		inactive				inactive	inactive	8.91 µM (active)	
NC(=O)c1cccc2[nH]c(-c3ccc(C4CCCN4)cc3F)nc12 (configuration not stated)	17.8 µM (active)	10 µM (active)	15.8 µM (active)		12.6 µM (active)	11.2 µM (active)		12.6 µM (active)	15.8 µM (active)		14.1 µM (active)	
CN(C)c1cccc(Oc2cnc(Nc3cccc(O)c3)nc2)c1	inactive	inactive		inactive	inactive	inactive	inactive		inactive	inactive	inactive	
Cn1c(=O)c(F)c(Nc2ccc(I)cc2F)c2c(=O)n(CC(O)CO)cnc21 (configuration not stated)	inactive	inactive	3.16 µM (active)	inactive	inactive	inactive						
C=C[C@@]12COC(=O)C(=C)[C@@H]1[C@@H](O)[C@H](C(=C)C(=O)OC)[C@@H](O)C2	inactive	inactive			inactive					inactive	inactive	inactive
Fc1ccc(CN2CCC(Nc3ccc(C(F)(F)F)nn3)CC2)cc1F	inactive	inactive	inactive	inactive	inactive	inactive	inactive	inactive	inactive	inactive	inactive	
CC1CC(=O)C2=C(C1)C1OC1C1(O)C2C(=O)c2cccc(O)c2C1O (configuration not stated)	inactive	inactive			inactive				0.0891 µM (active)	inactive	inactive	inactive
CCC(C)CC(=O)OC1C(=O)C(CO)=CC(O)C1C(C)C (configuration not stated)	31.6 µM (active)	28.2 µM (active)					31.6 µM (active)	25.1 µM (active)				28.2 µM (active)
C=C1[C@H]2CC[C@H](C(=O)O)[C@@]23CC[C@H](C3)C1(C)C	inactive	inactive	inactive	inactive	inactive	inactive	inactive	inactive	inactive	inactive	inactive	
Cc1nc2ccc(CN(C)c3ccc(C(=O)NC(CCC(=O)O)C(=O)O)s3)cc2c(=O)[nH]1 (configuration not stated)	inactive	inactive			inactive				0.282 µM (active)	inactive		inactive
CC(F)(F)CN1CCOc2c(nn(-c3ccccc3Cl)c2-c2ccc(Cl)cc2)C1=O	inactive	inactive	inactive	inactive	inactive	inactive	inactive	inactive	inactive	inactive	inactive	
O=C(Nc1ccc2[nH]nc(-c3ccncc3)c2c1)[C@@H]1CCN(CC(=O)N2CCN(c3ccc(-c4ncccn4)cc3)CC2)C1	inactive	inactive			inactive	inactive	inactive		inactive		inactive	inactive
Cn1ncnc1[C@H]1c2n[nH]c(=O)c3cc(F)cc(c23)N[C@@H]1c1ccc(F)cc1	inactive	inactive		inactive	inactive		1 µM (active)	inactive		inactive	inactive	
Cc1cc(OCCCS(C)(=O)=O)cc(C)c1-c1cccc(COc2ccc(C3=CC(=O)NS3=O)cc2)c1 (configuration not stated)	inactive	inactive	inactive		inactive	inactive		inactive	inactive		inactive	
Cn1ncc(Cl)c1-c1cc(C(=O)N[C@H](CN)Cc2ccc(F)c(F)c2)sc1Cl	5.62 µM (active)	inactive	inactive	inactive		inactive	inactive	0.891 µM (active)	inactive		14.1 µM (active)	
CCCSc1nc(N[C@@H]2C[C@H]2c2ccc(F)c(F)c2)c2nnn([C@@H]3C[C@H](OCCO)[C@@H](O)[C@H]3O)c2n1	inactive	inactive	inactive	inactive	inactive	inactive	inactive	inactive	inactive	inactive	inactive	
COC(=O)CC1OC(C)C2=C(O)c3c(O)cccc3C(=O)C23OC13 (configuration not stated)	12.6 µM (active)	3.55 µM (active)	10 µM (active)		10 µM (active)		3.98 µM (active)	6.31 µM (active)	6.31 µM (active)	10 µM (active)		
Cn1cc(-c2cnn3c(N)c(Br)c([C@@H]4CCCNC4)nc23)cn1	inactive	inactive							inactive	inactive		inactive
N#C/C(=C1\Nc2ccccc2S1)c1ccnc(NCCc2cccnc2)n1	inactive	inactive				inactive			inactive	inactive		inactive
Cc1ccc(O)cc1Nc1ccnc(Nc2cccc(C(N)=O)c2)n1	inactive	inactive				inactive		10 µM (active)				
CN(C)c1ccc(NC(=O)NS(=O)(=O)c2ccc(Cl)cc2)cc1	inactive		inactive	inactive	inactive	inactive	inactive	inactive	inactive	inactive	inactive	inactive
COC1CC(=O)C23C(=O)NC(CC(C)C)C2C(C)C(C)=CC3/C=C(\C)CCCC1O (configuration not stated)	inactive		inactive	inactive	inactive	inactive	inactive	inactive	inactive	inactive	inactive	inactive
CCCCCCCOc1cc2c(cc1/C(C)=C/c1ccc(C(=O)O)cc1)C(C)(C)CCS2(=O)=O	inactive		inactive	inactive	inactive	inactive	inactive	inactive	inactive	inactive	inactive	inactive
